Measured values from PubChem BioAssay (Tox21).
Results filed as inconclusive are left out. Where a call stands in place of a potency, no number is given. Calls of active or inactive are those of the source. The call rests on the fitted dose curve; in most records, active means well fitted cell-killing curve with a large enough effect in the repeat runs; inconclusive means weak or mixed curves, or effect the other way; inactive means flat fitted curve, though single readings scatter.
Potency means the concentration at half of the fitted maximal effect.

Experiment: qHTS assay to identify small molecule antagonists of the estrogen receptor alpha (ER-alpha) signaling pathway using the BG1 cell line in the presence of 0.1 nM 17-beta-estradiol - cell viability counter screen (AID 1259241); further: nearly all actives have a fitted effect of over 40% in size
Details: VM7Luc4E2 (BG1) viability, CellTiter-Fluor protease, 22 h, 0.1 nM estradiol agonist added; series mostly up to 92.4 µM
Summary of the method: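 Estradiol-stimulated (0.1 nM) VM7Luc4E2 cells exposed to compounds 22 hr; viability measured by fluorescence of cleaved CellTiter-Fluor substrate after 30 min.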
With `Nc1ccccc1C(=O)OC/C=C/c1ccccc1` the Potency was “inactive”. In the case of `S=C(SSC(=S)N1CCCCC1)N1CCCCC1`, the Potency is reported as “inactive”. In the case of `CCN`, the Potency is reported as “inactive”. For `O=c1oc2ccccc2c(O)c1Cc1c(O)c2ccccc2oc1=O`, the Potency was “inactive”. For `C[C@@H]1CC[C@@]2(OC1)O[C@H]1[C@@H](O)[C@H]3[C@@H]4CC[C@H]5C[C@@H](O[C@@H]6O[C@H](CO)[C@H](O[C@@H]7O[C@H](CO)[C@@H](O)[C@H](O[C@@H]8OC[C@@H](O)[C@H](O)[C@H]8O)[C@H]7O[C@@H]7O[C@H](CO)[C@@H](O)[C@H](O[C@@H]8O[C@H](CO)[C@@H](O)[C@H](O)[C@H]8O)[C@H]7O)[C@H](O)[C@H]6O)[C@H](O)C[C@]5(C)[C@H]4CC[C@]3(C)[C@H]1[C@@H]2C`, the Potency was 29 µM (active). In the case of `CC(C)OC(=O)C(O)(c1ccc(Cl)cc1)c1ccc(Cl)cc1`, the Potency is reported as “inactive”. In the case of `C=CC(=O)OCCCCOC(=O)C=C`, the Potency is reported as “inactive”. In the case of `COP(N)(=S)OC`, the Potency is reported as “inactive”. With `COc1cccc2c1C(=O)c1c(O)c3c(c(O)c1C2=O)C[C@@](O)(C(=O)CO)CC3OC1CC(N2CCOC(OC)C2)C(O)C(C)O1` (stereo partly drawn) the Potency was 13.3 µM (active). For `Cn1cc(C2=C(c3cn(C4CCN(Cc5ccccn5)CC4)c4ccccc34)C(=O)NC2=O)c2ccccc21`, the Potency was “inactive”. With `O=[N+]([O-])c1ccc(Oc2ccc(C(F)(F)F)cc2[N+](=O)[O-])cc1` the Potency was “inactive”. In the case of `C=CC(=O)OCC(COC(=O)C=C)(COC(=O)C=C)COC(=O)C=C`, the Potency is reported as 19.3 µM (active). For `CC(C)Oc1cccc(NC(=O)c2ccccc2C(F)(F)F)c1`, the Potency was “inactive”.
